Measured values reported in the supplement of paper PMC11732987, “Enantioselective OTUD7B fragment discovery through chemoproteomics screening and high-throughput optimisation” (Communications Chemistry, 2025).

Legend:
Test in all cases: log2 ratio of Biotin-Ahx-Ub-VS probe labelling (fragment/DMSO); higher = less target engagement (more negative = stronger competition), active = hit call of the paper (q ≤ 0.05, log2 ratio ≤ -1)
Settings in all cases: compound concentration: 200 uM; treatment time: 3 h
[1] = biological target: T1, USP19 (UniProt O94966)
T1 sequence (whole entry): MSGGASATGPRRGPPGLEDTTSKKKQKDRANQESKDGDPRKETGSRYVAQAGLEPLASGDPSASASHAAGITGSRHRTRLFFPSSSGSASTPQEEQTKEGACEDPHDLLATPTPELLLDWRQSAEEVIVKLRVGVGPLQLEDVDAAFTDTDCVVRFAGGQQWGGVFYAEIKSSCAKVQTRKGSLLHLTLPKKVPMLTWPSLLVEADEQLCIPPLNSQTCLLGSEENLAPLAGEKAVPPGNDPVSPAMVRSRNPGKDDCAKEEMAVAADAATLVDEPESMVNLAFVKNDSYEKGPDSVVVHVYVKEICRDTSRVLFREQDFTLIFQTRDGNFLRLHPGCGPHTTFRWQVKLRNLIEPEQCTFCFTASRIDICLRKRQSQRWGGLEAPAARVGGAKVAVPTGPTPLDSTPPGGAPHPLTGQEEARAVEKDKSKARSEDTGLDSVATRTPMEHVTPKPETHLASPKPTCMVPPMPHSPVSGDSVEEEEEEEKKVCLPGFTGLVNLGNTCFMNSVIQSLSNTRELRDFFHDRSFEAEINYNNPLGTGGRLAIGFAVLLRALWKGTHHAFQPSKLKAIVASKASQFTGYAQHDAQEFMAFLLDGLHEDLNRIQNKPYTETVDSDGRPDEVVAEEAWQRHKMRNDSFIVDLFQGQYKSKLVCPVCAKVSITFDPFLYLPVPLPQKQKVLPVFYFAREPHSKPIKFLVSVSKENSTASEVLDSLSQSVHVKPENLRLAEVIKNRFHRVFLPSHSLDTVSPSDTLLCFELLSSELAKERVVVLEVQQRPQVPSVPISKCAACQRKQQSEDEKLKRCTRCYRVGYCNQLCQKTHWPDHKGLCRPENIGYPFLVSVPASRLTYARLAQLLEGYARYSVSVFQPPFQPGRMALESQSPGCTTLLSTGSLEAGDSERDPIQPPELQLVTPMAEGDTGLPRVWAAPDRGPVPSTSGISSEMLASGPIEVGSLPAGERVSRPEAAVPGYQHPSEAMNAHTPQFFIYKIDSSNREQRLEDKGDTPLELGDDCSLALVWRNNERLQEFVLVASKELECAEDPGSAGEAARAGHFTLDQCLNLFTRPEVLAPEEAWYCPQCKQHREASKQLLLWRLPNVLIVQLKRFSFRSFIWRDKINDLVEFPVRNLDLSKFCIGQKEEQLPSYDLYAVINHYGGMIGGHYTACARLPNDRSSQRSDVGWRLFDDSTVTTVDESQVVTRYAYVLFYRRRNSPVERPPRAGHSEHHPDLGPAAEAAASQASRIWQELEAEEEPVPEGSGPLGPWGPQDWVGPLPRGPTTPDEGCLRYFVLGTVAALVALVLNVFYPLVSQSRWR
Method in brief: (§1)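 Each value is an average log2 ratio of fragment to vehicle, tested by unpaired t-test. The underlying Spectronaut label-free quantities were global-median-normalised, and only proteins with ≥2 unique peptides were included. Triplicate HEK293T lysate samples (495 µg) were exposed to fragment at 200 µM or vehicle for 3 h, then to Biotin-Ahx-Ub-VS at 0.5 µM final for 1 h, before NeutrAvidin enrichment of labelled DUBs, LysC and trypsin digestion, and diaPASEF LC-MS/MS.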

[2] = biological target: T2, USP22 (UniProt Q9UPT9)
T2 sequence (whole entry): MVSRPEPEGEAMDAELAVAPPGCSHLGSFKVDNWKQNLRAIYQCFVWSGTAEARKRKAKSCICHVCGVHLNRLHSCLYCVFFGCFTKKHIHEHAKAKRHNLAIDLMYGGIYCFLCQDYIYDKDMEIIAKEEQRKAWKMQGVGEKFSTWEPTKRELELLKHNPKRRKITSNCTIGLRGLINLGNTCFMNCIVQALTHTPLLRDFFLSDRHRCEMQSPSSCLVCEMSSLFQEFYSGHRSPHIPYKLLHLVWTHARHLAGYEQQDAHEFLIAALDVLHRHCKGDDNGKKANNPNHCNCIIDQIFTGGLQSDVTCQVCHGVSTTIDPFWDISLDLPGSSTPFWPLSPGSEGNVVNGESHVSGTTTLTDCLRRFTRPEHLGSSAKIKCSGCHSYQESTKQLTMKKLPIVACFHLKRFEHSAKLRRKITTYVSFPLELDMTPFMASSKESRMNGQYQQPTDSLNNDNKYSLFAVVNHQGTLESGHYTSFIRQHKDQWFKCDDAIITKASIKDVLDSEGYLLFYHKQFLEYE
Method in brief: as §1

[3] = biological target: USP24 (UniProt Q9UPU5)
USP24, sequence (Q9UPU5 whole entry): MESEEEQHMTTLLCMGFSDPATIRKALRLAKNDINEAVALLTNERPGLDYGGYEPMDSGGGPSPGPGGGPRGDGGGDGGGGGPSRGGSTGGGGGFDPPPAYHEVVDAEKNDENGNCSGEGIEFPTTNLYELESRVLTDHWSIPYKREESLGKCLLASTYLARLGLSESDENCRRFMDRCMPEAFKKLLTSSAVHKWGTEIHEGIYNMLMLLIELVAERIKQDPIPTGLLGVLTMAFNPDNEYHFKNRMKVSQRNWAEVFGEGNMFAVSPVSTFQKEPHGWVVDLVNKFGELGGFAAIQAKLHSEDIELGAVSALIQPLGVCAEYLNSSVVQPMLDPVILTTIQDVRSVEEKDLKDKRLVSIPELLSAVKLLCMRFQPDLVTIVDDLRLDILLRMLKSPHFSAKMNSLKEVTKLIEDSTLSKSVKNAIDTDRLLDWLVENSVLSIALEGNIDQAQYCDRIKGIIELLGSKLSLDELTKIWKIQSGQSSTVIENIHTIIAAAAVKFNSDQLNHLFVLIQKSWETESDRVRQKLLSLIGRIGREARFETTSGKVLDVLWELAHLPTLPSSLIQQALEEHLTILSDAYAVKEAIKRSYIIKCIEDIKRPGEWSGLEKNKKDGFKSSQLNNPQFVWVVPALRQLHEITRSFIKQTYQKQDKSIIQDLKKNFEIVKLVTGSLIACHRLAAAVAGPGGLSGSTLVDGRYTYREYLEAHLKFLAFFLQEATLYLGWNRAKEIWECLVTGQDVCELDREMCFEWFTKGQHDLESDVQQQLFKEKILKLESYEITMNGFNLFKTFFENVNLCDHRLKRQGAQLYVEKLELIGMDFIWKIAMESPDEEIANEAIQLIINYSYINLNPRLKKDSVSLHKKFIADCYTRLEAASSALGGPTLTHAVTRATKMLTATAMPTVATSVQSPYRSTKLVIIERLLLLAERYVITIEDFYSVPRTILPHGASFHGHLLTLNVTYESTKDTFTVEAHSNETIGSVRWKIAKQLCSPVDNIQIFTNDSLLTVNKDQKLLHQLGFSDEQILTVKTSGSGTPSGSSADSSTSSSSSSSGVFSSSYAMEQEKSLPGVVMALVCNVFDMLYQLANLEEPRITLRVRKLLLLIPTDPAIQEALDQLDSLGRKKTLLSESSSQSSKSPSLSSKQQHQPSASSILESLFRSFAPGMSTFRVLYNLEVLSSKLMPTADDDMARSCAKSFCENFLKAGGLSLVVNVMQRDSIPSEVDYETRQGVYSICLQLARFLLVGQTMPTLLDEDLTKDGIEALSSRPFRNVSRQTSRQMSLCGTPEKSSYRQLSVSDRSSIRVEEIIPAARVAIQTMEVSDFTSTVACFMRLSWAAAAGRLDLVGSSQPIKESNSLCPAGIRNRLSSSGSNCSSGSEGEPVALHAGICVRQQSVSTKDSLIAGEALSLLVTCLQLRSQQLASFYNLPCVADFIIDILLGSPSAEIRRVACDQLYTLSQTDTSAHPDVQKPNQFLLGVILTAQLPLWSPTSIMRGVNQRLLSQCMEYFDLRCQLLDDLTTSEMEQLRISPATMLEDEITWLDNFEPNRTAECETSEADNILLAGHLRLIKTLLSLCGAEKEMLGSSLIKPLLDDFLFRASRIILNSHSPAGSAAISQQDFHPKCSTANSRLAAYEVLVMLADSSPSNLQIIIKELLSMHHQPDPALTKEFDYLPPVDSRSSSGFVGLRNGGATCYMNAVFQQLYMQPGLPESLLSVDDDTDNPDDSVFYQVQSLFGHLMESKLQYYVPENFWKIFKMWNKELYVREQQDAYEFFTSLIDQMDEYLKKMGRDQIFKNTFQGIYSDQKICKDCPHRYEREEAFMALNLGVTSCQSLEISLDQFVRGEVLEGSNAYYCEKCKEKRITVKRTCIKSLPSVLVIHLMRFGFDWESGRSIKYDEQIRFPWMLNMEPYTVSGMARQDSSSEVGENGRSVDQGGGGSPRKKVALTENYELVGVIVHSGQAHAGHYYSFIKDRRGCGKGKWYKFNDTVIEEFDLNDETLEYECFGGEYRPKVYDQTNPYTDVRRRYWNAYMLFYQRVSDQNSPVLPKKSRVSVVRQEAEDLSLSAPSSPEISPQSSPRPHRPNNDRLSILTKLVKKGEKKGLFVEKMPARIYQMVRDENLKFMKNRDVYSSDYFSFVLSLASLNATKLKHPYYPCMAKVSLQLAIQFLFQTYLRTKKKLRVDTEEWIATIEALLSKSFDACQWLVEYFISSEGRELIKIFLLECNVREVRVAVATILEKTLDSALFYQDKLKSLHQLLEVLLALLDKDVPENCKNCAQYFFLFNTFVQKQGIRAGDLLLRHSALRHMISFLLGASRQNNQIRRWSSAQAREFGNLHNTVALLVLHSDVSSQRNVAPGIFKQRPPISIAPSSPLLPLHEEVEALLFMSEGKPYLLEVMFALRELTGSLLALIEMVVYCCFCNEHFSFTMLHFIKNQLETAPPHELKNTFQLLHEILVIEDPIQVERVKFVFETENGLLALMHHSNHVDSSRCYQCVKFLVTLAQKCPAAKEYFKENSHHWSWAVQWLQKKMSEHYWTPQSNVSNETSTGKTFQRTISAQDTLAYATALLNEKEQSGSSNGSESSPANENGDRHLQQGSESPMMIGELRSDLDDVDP
Method in brief: as §1

[4] = biological target: T3, USP25 (UniProt Q9UHP3)
T3 sequence (whole entry): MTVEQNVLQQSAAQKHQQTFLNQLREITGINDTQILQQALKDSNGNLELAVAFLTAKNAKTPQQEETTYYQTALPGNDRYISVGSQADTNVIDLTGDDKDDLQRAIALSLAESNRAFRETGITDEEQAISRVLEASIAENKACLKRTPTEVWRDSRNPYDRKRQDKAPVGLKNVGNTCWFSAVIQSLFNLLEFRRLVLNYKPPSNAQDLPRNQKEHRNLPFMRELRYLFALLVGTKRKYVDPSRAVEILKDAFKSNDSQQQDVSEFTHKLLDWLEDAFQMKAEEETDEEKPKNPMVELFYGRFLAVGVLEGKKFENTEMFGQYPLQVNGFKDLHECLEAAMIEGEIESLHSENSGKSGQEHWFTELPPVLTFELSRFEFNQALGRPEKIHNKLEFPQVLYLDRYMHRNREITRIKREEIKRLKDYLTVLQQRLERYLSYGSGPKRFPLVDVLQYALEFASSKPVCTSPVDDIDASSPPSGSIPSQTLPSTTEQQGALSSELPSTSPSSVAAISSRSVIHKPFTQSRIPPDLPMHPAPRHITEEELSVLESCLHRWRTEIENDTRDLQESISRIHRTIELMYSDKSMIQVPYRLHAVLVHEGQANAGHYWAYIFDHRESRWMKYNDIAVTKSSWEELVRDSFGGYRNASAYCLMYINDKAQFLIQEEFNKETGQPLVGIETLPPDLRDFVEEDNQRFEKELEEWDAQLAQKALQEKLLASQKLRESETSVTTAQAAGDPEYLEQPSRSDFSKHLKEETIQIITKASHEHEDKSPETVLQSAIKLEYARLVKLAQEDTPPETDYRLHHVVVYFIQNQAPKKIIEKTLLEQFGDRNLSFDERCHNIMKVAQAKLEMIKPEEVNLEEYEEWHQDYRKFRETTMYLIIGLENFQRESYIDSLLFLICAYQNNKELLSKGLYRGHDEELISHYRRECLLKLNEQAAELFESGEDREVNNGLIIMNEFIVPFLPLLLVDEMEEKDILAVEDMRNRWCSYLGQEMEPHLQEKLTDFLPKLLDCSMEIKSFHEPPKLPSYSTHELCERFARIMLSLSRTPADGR
Method in brief: as §1

[5] = biological target: T4, USP28 (UniProt Q96RU2)
T4 sequence (whole entry): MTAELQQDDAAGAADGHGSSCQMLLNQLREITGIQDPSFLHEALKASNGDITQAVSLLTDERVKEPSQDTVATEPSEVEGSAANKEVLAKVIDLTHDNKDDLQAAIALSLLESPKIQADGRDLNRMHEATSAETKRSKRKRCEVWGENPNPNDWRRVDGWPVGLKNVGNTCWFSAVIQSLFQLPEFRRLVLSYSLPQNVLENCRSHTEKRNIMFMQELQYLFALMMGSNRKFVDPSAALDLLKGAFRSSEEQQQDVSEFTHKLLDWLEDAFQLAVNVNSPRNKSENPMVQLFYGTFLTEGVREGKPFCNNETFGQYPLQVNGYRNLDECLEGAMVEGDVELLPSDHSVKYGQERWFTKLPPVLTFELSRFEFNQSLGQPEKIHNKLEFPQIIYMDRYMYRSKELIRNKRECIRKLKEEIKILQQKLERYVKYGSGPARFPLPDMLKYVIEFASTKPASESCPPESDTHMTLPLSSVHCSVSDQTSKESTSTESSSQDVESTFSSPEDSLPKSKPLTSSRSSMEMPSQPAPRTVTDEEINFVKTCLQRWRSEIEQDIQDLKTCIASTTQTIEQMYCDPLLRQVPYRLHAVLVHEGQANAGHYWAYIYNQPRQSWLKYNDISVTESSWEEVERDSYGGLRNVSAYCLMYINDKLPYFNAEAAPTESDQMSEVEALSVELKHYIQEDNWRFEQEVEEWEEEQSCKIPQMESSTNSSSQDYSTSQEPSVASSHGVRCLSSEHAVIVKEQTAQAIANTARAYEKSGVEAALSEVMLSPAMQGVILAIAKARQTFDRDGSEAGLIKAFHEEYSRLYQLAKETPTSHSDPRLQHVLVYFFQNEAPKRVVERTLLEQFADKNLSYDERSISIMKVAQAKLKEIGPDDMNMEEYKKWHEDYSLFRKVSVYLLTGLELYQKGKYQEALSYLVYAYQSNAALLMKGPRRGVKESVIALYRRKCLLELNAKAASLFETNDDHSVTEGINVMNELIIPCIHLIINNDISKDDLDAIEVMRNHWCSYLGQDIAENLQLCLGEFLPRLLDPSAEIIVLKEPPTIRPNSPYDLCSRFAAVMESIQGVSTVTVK
Method in brief: as §1

Measured: log2 ratio of Biotin-Ahx-Ub-VS probe labelling

O=C(CCl)N1CCCCC12CCOCC2
inactive: [1] -0.481 | [2] -0.332 | [3] -0.606 | [4] -0.341 | [5] -0.65
